# Measurements taken from the supplement of paper PMC9135407.
# Where “and” joins values, the source holds several entries; their conditions need not be identical. Equal entries are not always repeated. Structures can show the parent of a compound that is named as a salt. About 620 (11%) of roughly 5,800 compounds showed activity. The list comes from a sample in which actives are over-represented; it also holds similar structures and randomly drawn compounds. A number with no mark means an inactive call.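 How the source made its calls: active = score above a cut-off or among the top three wells of a plate; in these data no inactive exceeds 0.85.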
# Tested on: primary human hepatic stellate cells (donor 1)
# Experiment: scaled lipid accumulation score (0 = DMSO-like, 1 = nortriptyline-like); higher = stronger HSC inactivation (lipid re-accumulation), active = hit call of the paper
# Settings: 48 h
# [1] = library stock concentration: 3.33 mM
# [2] = library stock concentration: 10 mM
# [3] = library stock concentration: 1 mM
# [4] = library stock concentration: 80 uM
# [5] = library stock concentration: 400 uM
# [6] = library stock concentration: 2 mM
compound,measurement,setting,value
Cc1nc2cc3nc(-c4cccs4)cnc3cc2n1C,scaled lipid accumulation score,[1],≤ 0
Cc1csc(-c2nnc(Nc3ccc(Oc4ncccc4-c4ccnc(N)n4)cc3)c3ccccc23)c1,scaled lipid accumulation score,[1],≤ 0
same,scaled lipid accumulation score,[2],≤ 0
CCCCCCCCCCCCCCCCC/C=C/C(=O)O [.DELTA.2-trans Eicosenoic Acid],scaled lipid accumulation score,[3],≤ 0
Cc1oncc1C(=O)Nc1ccc(C(F)(F)F)cc1 [Leflunomide],scaled lipid accumulation score,,≤ 0
same,scaled lipid accumulation score,[4],0.045
same,scaled lipid accumulation score,[5],≤ 0
same,scaled lipid accumulation score,[6],≤ 0
same,scaled lipid accumulation score,[1],≤ 0
O=c1oc(-c2ccc(C(F)(F)F)cc2)nn1Cc1cc(Cl)ccc1O,scaled lipid accumulation score,[2],0.172
O=C(Nc1cc(C(F)(F)F)cc(C(F)(F)F)c1)c1cc(Cl)ccc1O [listing 1 of 3 here],scaled lipid accumulation score,[2],1.61 (active)
O=C(Nc1ccccc1)c1ccccc1O [Salicylanilide],scaled lipid accumulation score,[1],≤ 0
same,scaled lipid accumulation score,library stock concentration: 9.4 mM,0.019
same,scaled lipid accumulation score,[2],0.041
O=C(Nc1cc(C(F)(F)F)cc(C(F)(F)F)c1)c1cc(Cl)ccc1O [IKK-2 Inhibitor V],scaled lipid accumulation score,[1],≤ 0
O=C(Nc1cc(C(F)(F)F)cc(C(F)(F)F)c1)c1cc(Cl)ccc1O [listing 2 of 3 here],scaled lipid accumulation score,[2],1.1 (active)
O=C(Nc1ccc([N+](=O)[O-])cc1Cl)c1cc(Cl)ccc1O [Niclosamide] [listing 1 of 2 here],scaled lipid accumulation score,,0.776
O=C(Nc1cc(C(F)(F)F)cc(C(F)(F)F)c1)c1cc(Cl)ccc1O [listing 3 of 3 here],scaled lipid accumulation score,[1],0.722
O=C(Nc1ccccc1)c1cc([N+](=O)[O-])ccc1Cl,scaled lipid accumulation score,[3],≤ 0
same,scaled lipid accumulation score,[1],0.023
same,scaled lipid accumulation score,[2],≤ 0 and 0.358 and 0.105
O=C(Nc1ccc([N+](=O)[O-])cc1Cl)c1cc(Cl)ccc1O [Niclosamide] [listing 2 of 2 here],scaled lipid accumulation score,library stock concentration: 6.1 mM,1.15 (active)
same,scaled lipid accumulation score,[2],1.08 (active)
C[C@]12CC[C@@H]3c4ccc(O)cc4CC[C@H]3[C@@H]1C[C@H](O)[C@@H]2O,scaled lipid accumulation score,[2],≤ 0
O=C1CCC(c2ccc(-n3ccnc3)cc2)=NN1 [Imazodan],scaled lipid accumulation score,[2],≤ -0.07
CC(C)n1cnc2c(NCc3ccccc3)nc(NCCCO)nc21 [Bohemine],scaled lipid accumulation score,[4],≤ -0.001
same,scaled lipid accumulation score,[5],≤ -0.001
same,scaled lipid accumulation score,[6],≤ -0.001
same,scaled lipid accumulation score,[1],≤ 0
same,scaled lipid accumulation score,[2],0.099
Cc1cc(OCc2nnc(SC3CCCC3)n2-c2cccnc2)ccc1-c1ccc(S(C)(=O)=O)cc1,scaled lipid accumulation score,[1],0.619
same,scaled lipid accumulation score,[2],0.187
CN(C)[C@@H]1C(O)=C(C(=O)NCN2CCCC2)C(=O)[C@@]2(O)C(O)=C3C(=O)c4c(O)cccc4[C@@](C)(O)[C@H]3C[C@@H]12,scaled lipid accumulation score,[2],≤ 0
CN(C)[C@@H]1C(O)=C(C(=O)NCN2CCCC2)C(=O)[C@@]2(O)C(O)=C3C(=O)c4c(O)cccc4[C@@](C)(O)[C@H]3C[C@@H]12 [Rolitetracycline],scaled lipid accumulation score,,≤ 0
CC(=O)N(OCc1ccccc1)[C@H]1c2cc(C#N)ccc2OC(C)(C)[C@H]1O,scaled lipid accumulation score,[2],≤ 0
N[C@@H]1CCN(O)C1=O,scaled lipid accumulation score,[2],≤ 0
CCCCCCCCCCCCCCCC(=O)NC[C@@H](C)O [R-Palmitoyl-(2-methyl) Ethanolamide],scaled lipid accumulation score,[3],≤ 0
COc1ccc2cc1Oc1ccc(cc1)C[C@H]1c3cc(c(OC)cc3CCN1C)Oc1c(OC)c(OC)cc3c1[C@H](C2)N(C)CC3 [Tetrandrine],scaled lipid accumulation score,,0.685
same,scaled lipid accumulation score,[1],0.783
same,scaled lipid accumulation score,[2],0.45
COc1ccc2c(c1OC)C(=O)O[C@@H]2[C@H]1c2c(cc3c(c2OC)OCO3)CCN1C [Noscapine hydrchloride],scaled lipid accumulation score,[2],≤ -0.055
COc1cc2c(cc1OC)[C@@H]1Cc3ccc(OC)c(OC)c3CN1CC2 [Rotundine],scaled lipid accumulation score,[1],≤ 0
same,scaled lipid accumulation score,[2],≤ 0
COc1ccc2cc1Oc1ccc(cc1)C[C@H]1c3c(cc4c(c3Oc3cc5c(cc3OC)CCN(C)[C@@H]5C2)OCO4)CCN1C [Cepharanthine] [listing 1 of 2 here],scaled lipid accumulation score,[2],0.689
COc1ccc2c(c1OC)C(=O)O[C@@H]2[C@H]1c2c(cc3c(c2OC)OCO3)CCN1C [Noscapine],scaled lipid accumulation score,,≤ 0
COc1cc2c3cc1Oc1c(OC)c(OC)cc4c1[C@@H](Cc1ccc(OC(=O)c5ccc([N+](=O)[O-])cc5)c(c1)Oc1ccc(cc1)C[C@@H]3N(C)CC2)N(C)CC4 [E6 berbamine],scaled lipid accumulation score,library stock concentration: 6.6 mM,0.933 (active)
COc1ccc2cc1Oc1ccc(cc1)C[C@@H]1c3c(cc4c(c3Oc3cc5c(cc3OC)CCN(C)[C@H]5C2)OCO4)CCN1C [Cepharanthine],scaled lipid accumulation score,[1],1.03 (active)
COc1cc2c3cc1Oc1cc(ccc1O)C[C@@H]1c4c(cc(OC)c(O)c4Oc4ccc(cc4)C[C@@H]3N(C)CC2)CC[N+]1(C)C [Tubocurarine chloride],scaled lipid accumulation score,library stock concentration: 3.1 mM,≤ 0
COc1ccc2cc1Oc1ccc(cc1)C[C@H]1c3cc(c(OC)cc3CCN1C)Oc1c(OC)c(OC)cc3c1[C@H](C2)N(C)CC3 [Tetrandine],scaled lipid accumulation score,library stock concentration: 8 mM,0.535
COc1cc2c(c(OC)c1OC)-c1c(cc3c(c1OC)OCO3)CC(C)C(C)C2 (stereo not drawn) [Schisandrin B (Sch B)],scaled lipid accumulation score,[1],≤ 0
same,scaled lipid accumulation score,[2],≤ -0.001
COc1ccc2c(c1OC)C(=O)O[C@@H]2[C@H]1c2c(cc3c(c2OC)OCO3)CCN1C [Noscapine hydrochloride],scaled lipid accumulation score,library stock concentration: 4.4 mM,0.008
same,scaled lipid accumulation score,[2],0.011 and 0.074
COc1ccc2cc1Oc1ccc(cc1)C[C@H]1c3c(cc4c(c3Oc3cc5c(cc3OC)CCN(C)[C@@H]5C2)OCO4)CCN1C [Cepharanthine] [listing 2 of 2 here],scaled lipid accumulation score,[2],0.944 (active)
Cc1cc(C(N)=O)ccc1-n1c(CCC(=O)O)ccc1-c1ccc(-n2ccnc2)cc1,scaled lipid accumulation score,[1],≤ -0.009
same,scaled lipid accumulation score,[2],≤ 0
"O=C(O)c1ccc2c(c1)CCCC2 [5,6,7,8-tetrahydro-2-Naphthoic Acid]",scaled lipid accumulation score,[3],≤ 0
CS(=O)(=O)c1ccc(Cn2c3c(c4cc(F)cc(F)c42)CCCC3CC(=O)O)cc1 (stereo not drawn),scaled lipid accumulation score,[2],≤ -0.006
O=C(O)c1ccc2c(c1)nc(Nc1cccc(Cl)c1)c1ccncc12,scaled lipid accumulation score,[5],≤ -0.005
same,scaled lipid accumulation score,[6],≤ -0.005
same,scaled lipid accumulation score,[2],≤ -0.005
O=C(O)c1ccc2c(c1)nc(Nc1cccc(Cl)c1)c1ccncc12 [CX-4945 (Silmitasertib)],scaled lipid accumulation score,[1],≤ 0
same,scaled lipid accumulation score,[2],≤ 0
